Results as given in PubChem BioAssay (NCATS).
Values without a mark were called inactive. For part of these data: Potency and affinity values are given separately. Activity calls are given as the source filed them. No rule for the calls is given here.

Experiments:
[1] = Ebola virus entry assay, green fluorescence channel
[2] = Ebola virus entry assay, blue channel fluorescence
[3] = Ebola virus entry assay, ratio channel
[4] = Ebola virus entry assay, reporter ratio channel; Channel type: primary
For efficacy in this document: 0% is about no effect.

SMILES	efficacy [1] [%]	AC50 [2]	AC50 [3]	AC50 [4]	outcome [2]	outcome [3]	outcome [4]
CCCCOc1cc(C(=O)NCCN(CC)CC)c2ccccc2n1	119	12.6 µM (active)	10 µM (active)	10 µM (active)	–	–	–
CC(=O)c1ccc2c(c1)N(CCCN1CCC(CCO)CC1)c1ccccc1S2	62.5	3.16 µM (active)	2.82 µM (active)	2.82 µM (active)	–	–	–
O=C(c1cc(O)c(O)c(O)c1)c1ccc(O)c(O)c1O	38.9	1.78 µM (active)	1.78 µM (active)	1.78 µM (active)	–	–	–
O=C1CN2CCOC2(c2ccccc2Cl)c2cc(Cl)ccc2N1 (stereo not drawn)	46.2	–	–	–	inactive	inactive	inactive
CC[C@H]1C[C@@H]2C[C@H]3c4[nH]c5ccc(OC)cc5c4CCN(C2)[C@@H]13	66.1	31.6 µM (active)	39.8 µM (active)	39.8 µM (active)	–	–	–
Clc1ccc(C(Cn2ccnc2)OCc2c(Cl)cccc2Cl)c(Cl)c1 (stereo not drawn)	-112	14.1 µM (active)	8.91 µM (active)	8.91 µM (active)	–	–	–
Cc1c(C(=O)NN2CCCCC2)nn(-c2ccc(Cl)cc2Cl)c1-c1ccc(Cl)cc1	55.3	14.1 µM (active)	11.2 µM (active)	11.2 µM (active)	–	–	–
OC(CCCN1CCCCC1)(c1ccccc1)c1ccccc1	50.3	10 µM (active)	7.94 µM (active)	7.94 µM (active)	–	–	–
CCCOC(C(=O)OC1CCN(C)CC1)(c1ccccc1)c1ccccc1	30.9	7.94 µM (active)	7.08 µM (active)	7.08 µM (active)	–	–	–
CN1C(=O)[C@@H](NC(=O)c2cc3ccccc3[nH]2)N=C(c2ccccc2)c2ccccc21	-160	39.8 µM (active)	–	–	–	inactive	inactive
CCCCCCCCCCCCCCCCCCNC(=O)OC1CCN(C(=O)OC[C@H](COC(=O)N(Cc2cccc[n+]2CC)C(=O)c2ccccc2OC)OC)CC1	-117	39.8 µM (active)	–	–	–	inactive	inactive
CN1C[C@H](C(=O)N[C@]2(C)O[C@@]3(O)[C@@H]4CCCN4C(=O)[C@H](Cc4ccccc4)N3C2=O)C[C@@H]2c3cccc4[nH]cc(c34)C[C@H]21	95.4	28.2 µM (active)	17.8 µM (active)	17.8 µM (active)	–	–	–
